We go through 26 compounds from PubChem BioAssay (EPA / NIEHS).

Records with an inconclusive call do not appear. Active and inactive are the calls of the source. How the source made its calls: active means hit-call score of the fitted dose curve at least 0.9, where 1 is the maximum; inconclusive means response in the unintended direction; inactive means score below 0.9.

In general, AC50 refers to the concentration giving half of the maximal activity seen.

The assay in a line: ACEA_ER_80hr: ACEA Biosciences xCELLigence Real-Time Cell Analysis on Estrogen Receptor Agonism for Proliferation (AID 2282667). The conditions noted are these: T47D proliferation, impedance (xCELLigence), 80 h. In outline:
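T47D human breast cells were seeded on electrode plates, monitored overnight, then exposed continuously to compounds in eight-point 1:4 dilutions from 100 uM (max 0.5% DMSO). Impedance-based growth was read at 80 h, fitted upward relative to DMSO.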
In the case of `O=c1ssc(Cl)c1Cl`, the outcome was inactive.

`CCCCC(CC)COC(=O)c1c(Br)c(Br)c(Br)c(Br)c1C(=O)OCC(CC)CCCC` (stereo unspecified): the result was inactive.

As for `C=C(C)C(=O)OCC1CO1` (stereo unspecified), the compound was called inactive.

Take `C=CC(=O)OCC(F)(F)C(F)F`: the result was inactive.

For the compound `Cc1cc(C)c(C(=O)P(=O)(c2ccccc2)c2ccccc2)c(C)c1`, the call was inactive.

Consider `CCOP(=S)(OCC)SCS(=O)(=O)CC`, for which the compound was classed as inactive.

On to `CC(=O)c1ccc(-c2ccccc2)cc1`, for which the call was inactive.

As for `ClC(Cl)=C(c1ccc(Cl)cc1)c1ccccc1Cl`, the compound was called inactive.

Turning to `COP(=O)(CCC(=O)NCO)OC`, the call was inactive.

For the compound `OCC(F)(F)OC(F)(F)C(F)(F)OC(F)(F)CO`, the concentration at half-maximal activity (AC50) is 20.2 µM (active).

`CC(C)(C)N(NC(=O)c1ccc(Cl)cc1)C(=O)c1ccccc1`: the outcome was inactive.

With `O=C(CBr)OCc1ccccc1`, the result was inactive.

For `FC(F)(F)C(F)(C(F)(F)F)C(F)(F)C(F)(F)CC1CO1` (stereo unspecified), the compound was called inactive.

`O=C(O)C(F)(F)OC(F)(F)C(F)(F)OC(F)(F)F`: the outcome was inactive.

Regarding `CCOP(=S)(NC(C)C)Oc1ccccc1C(=O)OC(C)C` (stereo unspecified), the compound was classed as inactive.

For `CO/N=C(/C(=O)OC)c1ccccc1COc1ccccc1C`, the compound was called inactive.

As to `CCOP(=O)(O)C(N)=O`, the compound was called inactive.

`OCC(F)(F)OC(F)(F)C(F)(F)OC(F)(F)C(F)(F)OC(F)(F)CO`: the AC50 was 0.976 µM (active).

Consider `COP(N)(=S)OC`, for which the compound was classed as inactive.

Turning to `CC(=O)CCc1ccc2c(c1)OCO2`, the result was inactive.

Regarding `CC(O)C#N` (stereo unspecified), the outcome was inactive.

In the case of `c1ccc2c(c1)sc1ccccc12`, the compound was called inactive.

As for `COP(=O)(O)OC`, the result was inactive.

In the case of `CC(C)CBr`, the outcome was inactive.

As for `CCN(CC)C1CCCCC1`, the outcome was inactive.

For the compound `O=S(=O)(c1ccc(O)cc1)c1ccc(O)cc1`, the AC50 was 2.18 µM (active).
